{"source": "ChEMBL document CHEMBL1201862", "about": "“PubChem BioAssay data set” (2004)", "note": "Screen size: about 400,000 compounds; about 2,100 (0.53%) were called active. Another 14% or so got no clear call; they are omitted. How the calls were made is not given here. The sample as a whole holds a higher share of actives than the screen did.", "data": [{"target": "Ataxin-2 (Homo sapiens) (UniProt Q99700)", "sequence (Q99700 whole entry)": "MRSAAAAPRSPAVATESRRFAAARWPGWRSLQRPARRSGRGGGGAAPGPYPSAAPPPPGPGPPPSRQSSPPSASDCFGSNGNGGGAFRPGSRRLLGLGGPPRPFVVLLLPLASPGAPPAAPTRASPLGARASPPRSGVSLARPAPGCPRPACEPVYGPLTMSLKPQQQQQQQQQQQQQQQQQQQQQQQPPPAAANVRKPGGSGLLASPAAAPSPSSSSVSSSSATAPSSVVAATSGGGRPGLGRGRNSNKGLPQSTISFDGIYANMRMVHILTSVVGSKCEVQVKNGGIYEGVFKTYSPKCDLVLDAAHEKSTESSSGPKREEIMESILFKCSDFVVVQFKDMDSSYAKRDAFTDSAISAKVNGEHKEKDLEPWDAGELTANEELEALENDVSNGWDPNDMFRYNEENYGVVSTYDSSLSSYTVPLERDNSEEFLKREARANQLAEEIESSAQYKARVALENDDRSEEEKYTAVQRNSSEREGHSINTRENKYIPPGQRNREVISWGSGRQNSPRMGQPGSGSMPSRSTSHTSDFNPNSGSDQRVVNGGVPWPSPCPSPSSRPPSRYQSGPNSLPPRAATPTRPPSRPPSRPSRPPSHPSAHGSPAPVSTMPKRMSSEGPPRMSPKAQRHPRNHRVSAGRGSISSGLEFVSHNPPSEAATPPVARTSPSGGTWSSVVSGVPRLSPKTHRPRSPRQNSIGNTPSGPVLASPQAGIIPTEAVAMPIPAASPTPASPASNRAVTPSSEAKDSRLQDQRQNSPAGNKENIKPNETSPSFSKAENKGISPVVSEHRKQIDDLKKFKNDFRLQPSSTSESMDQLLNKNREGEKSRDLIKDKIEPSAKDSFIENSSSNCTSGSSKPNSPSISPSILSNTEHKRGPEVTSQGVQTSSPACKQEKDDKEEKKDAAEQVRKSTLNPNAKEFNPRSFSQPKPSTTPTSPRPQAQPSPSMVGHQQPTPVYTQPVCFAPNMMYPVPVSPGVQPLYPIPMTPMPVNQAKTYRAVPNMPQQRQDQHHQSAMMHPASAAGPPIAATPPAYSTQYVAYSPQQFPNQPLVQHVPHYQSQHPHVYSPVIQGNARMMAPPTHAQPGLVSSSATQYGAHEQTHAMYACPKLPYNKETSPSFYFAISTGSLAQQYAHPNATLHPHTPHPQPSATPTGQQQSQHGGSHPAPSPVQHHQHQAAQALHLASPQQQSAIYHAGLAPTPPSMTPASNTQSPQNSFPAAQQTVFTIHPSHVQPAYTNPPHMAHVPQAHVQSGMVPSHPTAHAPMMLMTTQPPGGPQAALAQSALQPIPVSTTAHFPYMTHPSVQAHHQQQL", "assay": "qHTS for Inhibitors of ATXN expression.", "type": "functional", "values": [{"smiles": "N#CC(Sc1ccccn1)c1ccc(Cl)cc1", "note": "(stereo not drawn)", "Potency": "inactive"}, {"smiles": "N=C(NOC(=O)COc1ccc(Br)cc1Cl)c1ccncc1", "Potency": "inactive"}, {"smiles": "COc1cccc(NC(=O)N2CCCC2C(=O)Nc2cc(C)ccc2OC)c1", "note": "(stereo not drawn)", "Potency": "inactive"}, {"smiles": "COc1ccc(C(=O)C(CN2CCCC2)c2ccccc2)cc1", "note": "(stereo not drawn)", "Potency": "28.2 µM (active)"}, {"smiles": "COc1ccc(OC)c(-c2noc(CSc3nnc(Cc4ccccc4)n3-c3cccc(C)c3)n2)c1", "Potency": "22.4 µM (active)"}, {"smiles": "CCOc1ccc2nc(NCCCNS(=O)(=O)c3ccc(F)cc3)c(C#N)cc2c1", "Potency": "inactive"}, {"smiles": "CC1CCc2c(sc3nc(-c4cc5ccccc5oc4=O)nc(Cl)c23)C1", "note": "(stereo not drawn)", "Potency": "inactive"}, {"smiles": "O=c1c2cc(NC(=S)N3CCC(N4CCCCC4)CC3)ccc2nc2n1CCCCC2", "Potency": "inactive"}, {"smiles": "COc1ccc(-n2c(=O)c(CCC(=O)NCCc3ccccc3F)nc3ccccc32)cc1", "Potency": "inactive"}, {"smiles": "Cc1ccc2nc3c(cc(C(=O)NCCc4ccccc4)c(=N)n3CC3CCCO3)c(=O)n2c1", "note": "(stereo not drawn)", "Potency": "inactive"}, {"smiles": "Cc1cc(-n2c(=O)c(C#N)cc3c(=O)n4cccc(C)c4nc32)no1", "Potency": "inactive"}, {"smiles": "CCN(CC)c1ccc(/C=N/NC(=O)c2nnn(-c3nonc3N)c2-c2ccc(C)cc2)cc1", "Potency": "inactive"}, {"smiles": "COc1ccc(C2=CC(c3ccc(OC)c(OC)c3)n3nnnc3N2)c(OC)c1", "note": "(stereo not drawn)", "Potency": "inactive"}, {"smiles": "COc1ccc(-c2c(C)nn3c(N4CCOCC4)cc(C)nc23)cc1OC", "Potency": "inactive"}, {"smiles": "CC(C)(C)N1C(=O)c2ccc(C(=O)Nc3cc(C(=O)O)cc(C(=O)O)c3)cc2C1=O", "Potency": "inactive"}, {"smiles": "Oc1nc(-c2ccccn2)nc2sc(-c3ccccc3)cc12", "Potency": "inactive"}, {"smiles": "Cc1cc(-c2ccnc(-n3ncc(C(=O)NCC4COCCO4)c3C3CC3)n2)c(C)s1", "note": "(stereo not drawn)", "Potency": "inactive"}, {"smiles": "CCCCOC(=O)c1ccc(NC(=O)/C(C#N)=C/c2ccc(-c3ccccc3)o2)cc1", "Potency": "inactive"}, {"smiles": "CCCCNc1c(-c2ccc(-c3ccc(C(C)=O)cc3)c(OC)c2)nc2cnccn12", "Potency": "inactive"}, {"smiles": "CCn1cc(C(=O)OC)c(=O)c2cc(S(=O)(=O)N(C)C3CCCCC3)ccc21", "Potency": "inactive"}, {"smiles": "COc1cccc2sc3ccc(NCc4ccc5c(c4)OCO5)cc3c(=O)c12", "Potency": "inactive"}, {"smiles": "O=C(CN1C(=O)NC2(CCOc3ccccc32)C1=O)Nc1ccc(F)c(F)c1F", "note": "(stereo not drawn)", "Potency": "inactive"}, {"smiles": "O=C(NCc1cccnc1)/C(=C\\c1ccc(-c2cccc(Cl)c2)o1)S(=O)(=O)c1ccccc1", "Potency": "31.6 µM (active)"}, {"smiles": "COc1ccc(C2c3ccc4ccccc4c3Oc3ncn(CCN4CCOCC4)c(=N)c32)cc1", "note": "(stereo not drawn)", "Potency": "14.1 µM (active)"}, {"smiles": "O=[N+]([O-])c1ccc(Sc2ccncn2)c([N+](=O)[O-])c1", "Potency": "8.91 µM (active)"}, {"smiles": "COc1ccc(-c2cc(C(F)(F)F)n3ncc(C(=O)NCC4CCCO4)c3n2)cc1", "note": "(stereo not drawn)", "Potency": "inactive"}, {"smiles": "COc1ccc(CCn2c(=N)c(C(=O)NCC3CCCO3)cc3c(=O)n4ccccc4nc32)cc1", "note": "(stereo not drawn)", "Potency": "15.8 µM (active)"}, {"smiles": "O=c1ccc2ccc(O)cc2o1", "Potency": "inactive"}, {"smiles": "Cc1nc(Sc2ccc(Cl)cc2)c(C#N)c(C)c1[N+](=O)[O-]", "Potency": "inactive"}, {"smiles": "COc1ccc(-c2nc3c4ccccc4ccn3c2Cc2ccccc2)cc1OC", "Potency": "39.8 µM (active)"}, {"smiles": "C=CCn1c(SCCN2C(=O)c3ccccc3C2=O)nc2scc(-c3ccc(F)cc3)c2c1=O", "Potency": "inactive"}, {"smiles": "COc1ccc(C(c2c(O)ccc3ccccc23)N2CCOCC2)c(OC)c1", "note": "(stereo not drawn)", "Potency": "15.8 µM (active)"}, {"smiles": "Cc1ccc(-c2nn(-c3ccccc3)c3[nH]c(=O)c(CNCc4ccccc4)cc23)cc1", "Potency": "39.8 µM (active)"}, {"smiles": "CCCCn1c(C2CCCCC2)nc2cc3nc(O)c(C(C)C)nc3cc21", "Potency": "35.5 µM (active)"}, {"smiles": "Cn1ncc2c(ON=C(N)c3ccc(C(C)(C)C)cc3)ncnc21", "Potency": "39.8 µM (active)"}, {"smiles": "O=C(CSc1nc(O)c2ccccc2n1)Nc1ccc(N2CCOCC2)c(Cl)c1", "Potency": "inactive"}, {"smiles": "O=C(c1cc2c(=O)n3ccccc3nc2s1)N1CCN(Cc2ccc3c(c2)OCO3)CC1", "Potency": "inactive"}, {"smiles": "COc1ccc(C[C@@H]2OC3(C=CC(=O)C=C3)O[C@H]2Cc2ccc(OC)cc2)cc1", "Potency": "3.98 µM (active)"}, {"smiles": "COc1cc(NC(=O)C2CC(c3cccc(Br)c3)=NO2)cc(OC)c1OC", "note": "(stereo not drawn)", "Potency": "inactive"}, {"smiles": "COc1cccc2cc(C(=O)NCc3ccc(Cl)cc3)c(=O)oc12", "Potency": "inactive"}, {"smiles": "CN(C)CCN(Cc1cc2cc3c(cc2nc1O)OCO3)C(S)=NCC1CCCO1", "note": "(stereo not drawn)", "Potency": "inactive"}, {"smiles": "Cc1nc2ccccc2nc(C)c1=NOCc1cccc(F)c1", "Potency": "inactive"}, {"smiles": "O=S(=O)([N-]c1nc2ccccc2nc1-[n+]1ccn(Cc2ccccc2)c1)c1ccc(Cl)cc1", "Potency": "inactive"}, {"smiles": "COc1ccc(C2CC(c3cccs3)=NN2c2ccccc2)cc1", "note": "(stereo not drawn)", "Potency": "inactive"}, {"smiles": "CCOC(=O)C1(CC2CCCCO2)CCN(S(=O)(=O)c2ccc(OC)cc2)CC1", "note": "(stereo not drawn)", "Potency": "inactive"}, {"smiles": "Nc1c(C(=O)Nc2ccc(Br)cc2)sc2nc(-c3ccco3)ccc12", "Potency": "inactive"}, {"smiles": "Cc1cccc2nc(-c3ccccn3)c(Nc3ccc(F)cc3)n12", "Potency": "20 µM (active)"}, {"smiles": "FC(F)(F)c1cc(CO[C@@H]2CCCN[C@@H]2c2ccccc2)cc(C(F)(F)F)c1", "Potency": "35.5 µM (active)"}, {"smiles": "COc1ccccc1/C=[N+](\\[O-])C1SC(=S)N(C)C1(C)C", "note": "(stereo not drawn)", "Potency": "inactive"}, {"smiles": "CC(C)c1ccc(C(=O)N2CCN(c3cnn(C)c(=O)c3Cl)CC2)cc1", "Potency": "inactive"}, {"smiles": "COc1ccc(C2C3=C(CCCC3=O)N(CC(=O)O)C3=C2C(=O)CCC3)cc1Cl", "Potency": "inactive"}, {"smiles": "CC[C@]1(c2ccccc2OC)ON(c2ccccc2C(F)(F)F)C1=O", "Potency": "35.5 µM (active)"}, {"smiles": "Cc1ccc(CCC(=O)Nc2ccccc2C(=O)O)o1", "Potency": "inactive"}, {"smiles": "CCN(CC)C(=O)c1cccc(-c2csc(C(C)(O)c3ccc(OC)cc3)n2)c1", "note": "(stereo not drawn)", "Potency": "15.8 µM (active)"}, {"smiles": "CC(C)N1CCc2c(sc(NC(=O)Cc3ccccc3)c2C#N)C1", "Potency": "inactive"}, {"smiles": "CCc1cc(=O)oc2c(C)c(O)c(CN(C)C)cc12", "Potency": "inactive"}, {"smiles": "N=c1c2c(ncn1Cc1ccco1)Oc1ccc3ccccc3c1C2c1ccccc1", "note": "(stereo not drawn)", "Potency": "12.6 µM (active)"}, {"smiles": "COc1ccc(NC(=O)CSc2nnc3n2CCCCC3)cc1S(=O)(=O)N1CCOCC1", "Potency": "inactive"}, {"smiles": "O=C(c1ccc([N+](=O)[O-])cc1)N1CCC(n2nnc3cc(F)ccc32)CC1", "Potency": "inactive"}, {"smiles": "CS(=O)(=O)c1ccc(C(=O)NNC(=O)c2ccccc2-n2cccc2)cc1", "Potency": "inactive"}, {"smiles": "CN(C)Cc1csc(NC(=O)Nc2ccccc2Oc2ccccc2)n1", "Potency": "25.1 µM (active)"}, {"smiles": "COc1ccc(OC)c(/C=C2/Sc3ccccc3C2=O)c1", "Potency": "inactive"}, {"smiles": "CC1(Cc2ccccc2Cl)C(=O)Nc2cc(-c3ccccc3Cl)ccc21", "note": "(stereo not drawn)", "Potency": "39.8 µM (active)"}, {"smiles": "O=C(OC1C2CCC1C1CN(CCc3ccccc3)CC12)c1ccccc1", "note": "(stereo not drawn)", "Potency": "31.6 µM (active)"}, {"smiles": "Cc1cccn2c(=O)c3cc(C(=O)NC4CCCCCC4)sc3nc12", "Potency": "inactive"}, {"smiles": "O=C1Nc2ccc(S(=O)(=O)NCCCO)c3cccc1c23", "Potency": "inactive"}, {"smiles": "O=C(CC1C(=O)NC2CCCCC2N1C(=O)c1ccc([N+](=O)[O-])cc1)Nc1ccccc1", "note": "(stereo not drawn)", "Potency": "inactive"}, {"smiles": "Cc1cc(C)c2c(N)c(C(=O)N/N=C/c3cccs3)sc2n1", "Potency": "inactive"}, {"smiles": "Brc1ccc(COc2ncnc3ccccc23)cc1", "Potency": "inactive"}, {"smiles": "CN(C)S(=O)(=O)c1ccc(-c2csc(N/N=C/c3ccc(O)cc3)n2)cc1", "Potency": "20 µM (active)"}, {"smiles": "COc1ccccc1C(=O)CSc1ccccn1", "Potency": "inactive"}, {"smiles": "Oc1nc2ccccc2nc1-c1c[nH]c2ccccc12", "Potency": "inactive"}, {"smiles": "CCOC(=O)c1[nH]c2ccc(F)cc2c1NC(=O)CN1CCN(C/C=C/c2ccccc2)CC1", "Potency": "39.8 µM (active)"}]}]}
